# PLK1 PBD block – PLK1 (human) polo-box domain binding inhibition; Plk1 PBD binding of FITC phosphopeptide, fluorescence polarization; 360,000 compounds, 2.8% hits; AID 720504; Potency, µM, without a hit: max response, negative = inhibition, usual class: inhibitors; P53350; also: series mostly up to about 57 µM; % is scaled to controls: 0 for no effect and ±100 for the full control effect; nearly all actives have a fitted effect of over 65% in size
# Target sequence (P53350 whole entry, looked up, the tested form may be a part): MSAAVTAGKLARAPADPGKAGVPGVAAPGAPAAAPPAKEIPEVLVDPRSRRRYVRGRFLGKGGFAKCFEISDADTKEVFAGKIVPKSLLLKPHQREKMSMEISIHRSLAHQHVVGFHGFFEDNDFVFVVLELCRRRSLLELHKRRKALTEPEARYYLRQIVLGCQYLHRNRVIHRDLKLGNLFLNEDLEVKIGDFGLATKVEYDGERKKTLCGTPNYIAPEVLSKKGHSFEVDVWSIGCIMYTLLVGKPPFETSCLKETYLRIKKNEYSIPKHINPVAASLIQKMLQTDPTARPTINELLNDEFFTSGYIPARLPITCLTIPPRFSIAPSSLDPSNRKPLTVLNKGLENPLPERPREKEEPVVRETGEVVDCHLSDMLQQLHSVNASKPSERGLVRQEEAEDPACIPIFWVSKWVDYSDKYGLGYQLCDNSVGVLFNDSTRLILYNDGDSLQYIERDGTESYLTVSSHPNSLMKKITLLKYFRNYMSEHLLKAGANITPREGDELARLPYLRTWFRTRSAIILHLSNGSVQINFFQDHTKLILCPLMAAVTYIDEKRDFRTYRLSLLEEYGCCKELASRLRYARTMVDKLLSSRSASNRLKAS
# GCN5L2 inh – inhibitors of human GCN5L2 histone acetyltransferase. GCN5L2 HAT assay, ThioGlo1 CoA-SH fluorescence. Q92830. Potency, µM (doses to about 58.9 µM), for the others: at the top dose activity change, negative = inhibition, hits mostly inhibitors. AID 504327. 390,000 compounds, 0.21% hits; also: % is scaled to controls: 0 for no effect and ±100 for the full control effect
#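 Enzyme at 20nM final was mixed with library compounds for 15 min at room temperature. Peptide H3(1-25) at 75uM, acetyl-CoA at 70uM and ThioGlo1 at 50uM were then added. Plates were read immediately and after 20 min (Ex340nm/Em540nm).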
# VDR inhibitor – blocks the human vitamin D receptor; Potency, µM, for the others: max response, negative = inhibition, usual class: inhibitors; VDR-SRC2-3 peptide fluorescence polarization, 2 h; 400,000 compounds, 0.93% hits; P11473; also: % is scaled to controls: 0 for no effect and ±100 for the full control effect
#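 Reagent solutions, kept cold and dark, are dispensed first; compounds are then pinned in at 23 nl, plates briefly spun, and incubated 2 h at ambient temperature. Inhibition of VDR–SRC2-3 peptide binding is read by fluorescence polarization.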
# USP1 inh – inhibitors of human USP1/UAF1 deubiquitinase. O94782. Potency, µM (titrated, usually from 57.1 µM), without a hit: at the top dose activity change, negative = inhibition, usual class: inhibitors. 390,000 compounds, 0.23% hits. recombinant USP1/UAF1, Ub-Rhodamine cleavage fluorescence; also: % is scaled to controls: 0 for no effect and ±100 for the full control effect; nearly all actives have a fitted effect of over 60% in size
#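 Step one: compound is pinned into 1nM USP1/UAF1 in HEPES pH 7.8 buffer with TCEP. Step two: 15 min room-temperature incubation. Step three: Ub-Rho (150nM final) starts cleavage, tracked by fluorescence over six one-minute reads.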
# PTAP TSG101 blk – blocks PTAP/TSG101 interaction to inhibit HIV-1 budding. Q99816. Fluorescence polarization, FITC-PTAP peptide / Tsg101 binding. Potency, µM (series often up to 115 µM), inactives show at the highest dose activity change, negative = inhibition, usual class: inhibitors. 340,000 tested, under 10 active; active = well fitted inhibition curve with a large enough effect in the main read-out, with a control signal flat, not every such curve was filed as active; inconclusive = small, poorly fitted or top-dose-only effect, or effect the other way, or a change in a side signal; inactive = no such curve, though single readings can be large or run the other way; also: % of control where 0% means no effect
#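 Compounds were pin-transferred onto Tsg101 binding domain (10 uM final) in HEPES pH 7.5 buffer, then FITC-PTAP peptide was added at 50 nM final. After 20 min at RT, polarization reported peptide displacement across a qHTS concentration series.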
# * marks the source's active call; other numbers are inactive results; u = inconclusive; x = not tested or not shown; ! = a repeat was not active. Compounds with a hit are over-represented: about 3% of the library has one in this group of screens. Unless noted, calls follow the shape of the dose curve; as a rule, active = well fitted curve in the direction sought with a large enough effect; inconclusive = small, poorly fitted or top-dose-only effect, or another doubt; inactive = no such curve, though single readings can be large; an effect the other way counts as inactive or inconclusive. Potency is read from the fitted curve at half-maximal effect.
SMILES,PLK1 PBD block,GCN5L2 inh,VDR inhibitor,USP1 inh,PTAP TSG101 blk
COc1cc(/C=C2/C(=O)NN(c3ccc(Cl)cc3)C2=O)ccc1OC(=O)c1ccco1,2.67µM*,u,u,-12.3%,-3.8%
COc1ccc2[nH]c(C)c(CN3CCCCC3)c(=O)c2c1,1.6%,-2.6%,-8.7%,2.0%,3.4%
O=C(NCc1ccccc1)c1ccc2c(=O)[nH]c3c(C(=O)NCC4CCCO4)sc(=S)n3c2c1 (stereo unspecified),u,2.5%,-13.7%,-16.7%,-5.8%
O=C(O)c1cccc(-n2cccc2/C=C\[N+](=O)[O-])c1,26.7µM*,u,u,-14.3%,-1.3%
COc1cc(C)c(C(=O)Oc2cc(C)c(C(=O)O)c(O)c2C)c(OC)c1C,37.7µM*,u,u,-0.3%,-4.2%
O=C(CNc1ccccc1)c1ccc([N+](=O)[O-])cc1,u,-3.4%,u,-8.1%,-3.0%
Cn1c(N2CCN(C(=O)Nc3ccc(C(F)(F)F)cc3)CC2)nc2ccccc21,10.6µM*,-10.9%,u,-3.0%,-9.5%
O=C(NNc1ccc(Cl)cc1)c1sccc1Cl,26.7µM*,-22.9%,u,5.4%,-3.3%
O=C(CSc1nnnn1C1CCCCC1)N1CCOCC1,26.7µM*,-5.5%,-5.2%,-26.4%,-3.5%
COc1ccc(OCC2c3cc(OC)c(OC)cc3CCN2C(=O)c2c(F)cccc2F)cc1 (stereo unspecified),x,1.2%,2.4%,-25.7%,x
CC(OC(=O)c1ccc2c(=O)n3c(nc2c1)CCC3)C(N)=O (stereo unspecified),21.2µM*,0.1%,-6.0%,-16.4%,-2.6%
CCCSc1nnc(CSc2nc(C)cc(C)n2)n1C,21.2µM*,-7.7%,-24.7%,-2.1%,-3.6%
CCNS(=O)(=O)c1ccc(NC(=S)NCC2CCCO2)cc1 (stereo unspecified),23.8µM*,16.2%,u,0.5%,-1.6%
Cc1ccc2c(c1)C(=O)C(=O)N2Cc1ccc(Cl)cc1,u,-3.3%,25.1µM*,-15.7%,-0.9%
COc1ccc(Sc2nc(-c3ccccc3)ncc2C(=O)O)cc1,u,-7.2%,-3.8%,-4.9%,0.9%
C[C@@]12C(=O)Nc3ccc(F)cc3C(=O)N1[C@H]1c3ccccc3OC[C@@H]1[C@@H]2c1ccccc1,23.8µM*,-10.6%,-18.4%,10.0%,-4.7%
O=C(NCC1CCCO1)c1ccc2c(c1)N(Cc1ccccc1)C(=O)CS2=O (stereo unspecified),7.52µM*,0.3%,u,-9.4%,-0.1%
O=C(c1ccco1)n1nc(-c2ccccc2)nc1NCc1ccco1,29.9µM*,-14.1%,u,-7.1%,-2.1%
O=C(Nc1ccccc1)N1CCC2(CC1)CCN(S(=O)(=O)c1ccccc1)CC2,x,-12.7%,-1.0%,x,x
COC(=O)c1ccc(C(=O)OC)c(N)c1,x,0.9%,x,x,x
Fc1ccc(-c2ccnc(=S)[nH]2)cc1,9.47µM*,u,u,0.3%,0.9%
COc1ccc(C(=O)Nn2c(CCC(=O)O)ccc2-c2ccc(C)cc2)cc1OC,21.2µM*,-7.0%,7.4%,-18.1%,0.4%
S=c1cnc2ccccc2[nH]1,11.9µM*,-15.6%,u,-13.2%,-0.2%
N#C/C(=C\N1CCCCC1)S(=O)(=O)c1ccc(Cl)cc1,-5.0%,-1.0%,7.7%,-11.4%,-4.5%
O=C(NCc1ccc2c(c1)CCN2C(=O)c1ccc(F)cc1)c1ccco1,x,-1.0%,13.8%,u,x
SMILES,PLK1 PBD block,GCN5L2 inh,VDR inhibitor,USP1 inh,PTAP TSG101 blk
CC[C@@H](C)[C@H](NS(=O)(=O)c1cccc2ccccc12)C(=O)N[C@H](C=O)Cc1c[nH]c2ccccc12,x,-7.4%,31.6µM*,x,x
COc1ccccc1N1CCN(C(=O)c2cc3c(=O)n(Cc4cccnc4)ccc3nc2C)CC1,x,-5.1%,-5.0%,-19.0%,x
N#Cc1c(C(F)(F)F)cc(-c2cccs2)nc1SCc1ccccc1F,x,-0.5%,-2.7%,-15.4%,x
Cc1cc(O)c2c(C)c(CC(=O)N3CCCCC3)c(=O)oc2c1,x,-0.2%,24.9%,u,x
COc1ccc(NC(=O)C(c2ccc(OC)cc2)N(C)C(=O)Cc2cccs2)cc1 (stereo unspecified),-6.6%,-10.4%,-15.9%,-2.9%,-4.9%
Cc1cc(Cl)c2oc(C(=O)N(C)CCCCN3CCOCC3)c(C)c2c1,-18.8%,-2.1%,-1.6%,-10.5%,-6.0%
Cc1ccc(-n2c(=O)[nH]c3sc4c(c3c2=O)CCCC4)cc1,x,-8.8%,-17.1%,u,x
O=C(NCCc1ccccc1)c1ccc2c(c1)nc1n2CCOC1,x,-9.8%,19.7%,u,x
Cc1ccc2c(c1)C(c1ccccc1)N(C(=O)COc1ccc(Cl)cc1Cl)CC(=O)N2 (stereo unspecified),x,-15.9%,-14.3%,-27.4%,x
COc1cccc(CNC(=O)c2sc3nc4n(c(=O)c3c2C)CCC4)c1,x,-4.8%,9.4%,6.7%,x
COc1ccc2c(c1OC)C(=O)OC2Nc1nc(-c2ccc(-c3ccccc3)cc2)cs1 (stereo unspecified),26.7µM*,-4.4%,-29.8%,-18.3%,0.7%
CN(CCCC(=O)NCCc1ccccc1)S(=O)(=O)c1ccc([N+](=O)[O-])cc1,-8.0%,-6.1%,-15.6%,-22.4%,-6.5%
C/C(=N\NS(=O)(=O)c1ccc(Br)cc1)c1ccncc1,5.32µM*,-6.2%,u,-12.5%,0.4%
COc1ccc2nc3n(c(=O)c2c1)-c1ncccc1C(=O)NC3Cc1ccccc1 (stereo unspecified),1.5%,x,x,-9.5%,x
O=C1NC(=S)SC1=Cc1ccccc1Br,0.0%,x,u,-23.3%,-10.1%
Cc1cc(C)c(S(=O)(=O)C(C)C)c(=O)[nH]1,23.8µM*,-6.0%,4.4%,-7.5%,0.1%
COc1cc(NC(=O)CCc2c(C)nn(-c3ccc4nnc(C)n4n3)c2C)cc(OC)c1OC,x,-1.5%,-2.0%,-4.6%,x
Cc1ccc(N2C(=O)C3CCCN3C2=S)cc1 (stereo unspecified),13.4µM*,-13.2%,14.1%,-15.8%,-0.3%
Cc1nn(-c2ccccc2)c2nc(=O)n(-c3ccccc3)cc12,2.99µM*,-1.2%,u,-1.9%,0.6%
Cc1ccccc1Cn1c(O)c(N=NC(=S)Nc2ccccc2F)c2ccccc21,-0.4%,1.0%,14.0%,-20.1%,-5.1%
CCC(COC(=O)c1ccccc1)Oc1cc(NCc2ccccc2)c2ncn(C(C)C)c2c1 (stereo unspecified),-16.0%,-14.4%,79.4µM*,u,-3.8%
NNc1ccc(Cl)c(C(=O)O)c1,29.9µM*,-4.3%,-28.3%,-16.8%,-5.4%
O=C(CSC1=NCCS1)c1ccc(Cl)cc1,u,-23.7%,79.4µM*,-8.0%,0.0%
COc1ccccc1-c1cc(C(=O)Nc2sc3c(c2C#N)CCCC3)no1,x,-16.9%,79.4µM*,11.4%,x
CCOCCCNC(=O)C(c1ccccc1)N1Cc2ccccc2C1=O (stereo unspecified),x,-0.5%,29.4%,-8.8%,x
SMILES,PLK1 PBD block,GCN5L2 inh,VDR inhibitor,USP1 inh,PTAP TSG101 blk
CCCCC/C=C\C\C=C/C=C/C=C/[C@@H](SC[C@H](N)C(=O)O)[C@@H](O)CCCC(=O)O,x,5.1%,1.1%,x,x
Cc1nc2cnc(N3CCNCC3)nc2n(C2CC2)c1=O,x,u,-6.9%,x,x
O=C(/C=C/c1ccc(Cl)cc1)NC(=S)Nc1ccc(N2CCOCC2)c(Cl)c1,18.9µM*,0.2%,-6.6%,-19.0%,-0.9%
CC1=NOC(=O)/C1=C\c1ccc(-c2ccc(Br)cc2C(=O)O)o1,2.67µM*,u,79.4µM*,-22.4%,-1.4%
COC(=O)c1cn(C(=O)c2cc(C)cc(C)c2)c2ccccc12,21.2µM*,-6.7%,-23.8%,-3.2%,-0.8%
Oc1c(Br)cc(Br)cc1/C=N/c1nccs1,29.9µM*,-4.0%,u,u,-13.4%

# Screens deposited in PubChem BioAssay by National Center for Advancing Translational Sciences (NCATS).
